ELG1 repair inh – inhibitors of ELG1-dependent DNA repair in HEK293T cells; HEK293T ELG1-luciferase reporter, luminescence, 16 h; DNA damage induced by 5-fluorouridine; Potency, µM (titrated, usually from 46.1 µM), inactives show top-dose activity change, negative = inhibition, actives largely listed as inhibitors; actives 2.3% (n = 330,000); AID 504467; note: % is set by controls: 0 for no effect and ±100 for the full control effect; nearly all actives have a fitted effect of over 55% in size
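In this reporter screen, reduction of luminescence relative to DMSO vehicle indicated activity. Compounds and 5-fluorouridine were added together to 2,000 cells per well, incubated for 16 hr at 37 °C, then developed with ONE-Glo.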
ELG1 genotoxic – inducers of genotoxicity in HEK293T ELG1-luciferase cells; HEK293T ELG1-luciferase reporter, luminescence, 16 h; Potency, µM (titrated, usually from 46 µM), without a hit: top-dose activity change, positive = activation, usual class: activators; actives 1.3% (n = 330,000); AID 504466; note: % of control where 0% means no effect; nearly all actives have a fitted effect of over 60% in size
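Cells (2,000/well) expressing the ELG1-luciferase fusion are dosed by pin tool and kept 16 hr at 37 °C, 5% CO2. Signal comes from ONE-Glo luciferase reagent after 30 min at room temperature.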
Rab9 promoter act – activators of Rab9 promoter. Huh7 Rab9 promoter-luciferase reporter, luminescence, 24 h. Potency, µM (series often up to 9.22 µM), for the others: at the top dose activation, negative = inhibition, actives largely listed as activators. actives 2.8% (n = 320,000). AID 485297; note: % of control where 0% means no effect; nearly all actives have a fitted effect of over 60% in size
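Luminescence from Amplite-detected luciferase (10 minutes, ambient) reports Rab9 promoter activation. Before that, stable Rab9-luciferase Huh7 cells (1500/well, reduced-serum OP-MEM I plus 10% FBS) were exposed to compound for 24 hours at 37C.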
NPC1 promoter act – activates the NPC1 promoter | Huh7 NPC1 promoter luciferase reporter, 24 h | Potency, µM (titrated, usually from 9.22 µM), inactives show at the top dose activation, most hits filed as activators | actives 2.4% (n = 320,000) | AID 485313; note: % of control where 0% means no effect; nearly all actives have a fitted effect of over 60% in size
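Luminescence from an NPC1 promoter-driven luciferase reporter in stably transfected Huh7 cells was measured after 24 h compound treatment at 37 °C, followed by 10 min ambient incubation with luciferase detection reagent.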
FLuc modulator – counter-screen for miR-21 project: firefly luciferase inhibitors or activators; Potency, µM (top dose mostly 57.5 µM), for the others: at the highest dose activity change, negative = inhibition, usual class: inhibitors; purified FLuc, Km substrates, luminescence inhibition; P08659; actives 6.9% (n = 360,000);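 note: plate controls were vehicle for no effect and reference inhibitor for full effect; nearly all actives have a fitted effect of over 55% in size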
Target sequence (P08659 whole entry, looked up): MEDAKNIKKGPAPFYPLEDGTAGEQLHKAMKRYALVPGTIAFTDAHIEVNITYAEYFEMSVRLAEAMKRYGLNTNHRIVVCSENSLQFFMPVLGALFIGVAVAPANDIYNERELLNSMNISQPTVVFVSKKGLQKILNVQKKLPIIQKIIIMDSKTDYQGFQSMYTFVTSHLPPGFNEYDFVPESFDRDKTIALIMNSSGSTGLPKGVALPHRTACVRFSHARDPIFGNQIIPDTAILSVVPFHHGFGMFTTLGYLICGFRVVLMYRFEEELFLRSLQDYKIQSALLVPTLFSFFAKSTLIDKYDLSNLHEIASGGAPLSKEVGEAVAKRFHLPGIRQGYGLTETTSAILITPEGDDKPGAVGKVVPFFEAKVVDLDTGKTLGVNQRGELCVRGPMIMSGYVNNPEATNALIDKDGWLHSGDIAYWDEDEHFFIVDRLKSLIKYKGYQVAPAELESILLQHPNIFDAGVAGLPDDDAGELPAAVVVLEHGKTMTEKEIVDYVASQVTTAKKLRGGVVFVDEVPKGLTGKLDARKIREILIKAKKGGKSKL
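Biochemical qHTS of compounds, final roughly 60 µM downward over six points, against 10 nM purified firefly luciferase using Km concentrations of substrates (10 uM D-luciferin, 10 uM ATP) in Tris acetate pH 7.5 buffer; luminescence output.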
SMN2 splice up – SMN2 splice variant enhancement | Potency, µM (top dose mostly 46.1 µM), for inactives: at the highest dose activity change, positive = activation, hits mostly activators | actives 2.8% (n = 210,000) | HEK293 SMN2-luciferase splicing reporter, luminescence, 30-36 h; note: % of control where 0% means no effect; nearly all actives have a fitted effect of over 55% in size
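HEK293 cells carry an SMN2 minigene-luciferase reporter in which exon 7 inclusion puts luciferase in frame. Cells were seeded at 2000 cells/well, attached for 10-12 hours, then exposed to compounds for 30-36 hours at 37C before ONE-Glo luminescence.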
Starred values were filed as active, the others as inactive; ? = inconclusive; / = not tested or not shown; [ ] = dose if it differs, or a comment. This is a sample that favours compounds with a hit; in the whole collection about 9.3% have one here. Calls come from the whole dose curve; as a rule, active = well fitted curve in the direction sought with a large enough effect; inconclusive = small, poorly fitted or top-dose-only effect, or another doubt; inactive = no such curve, though single readings can be large; an effect the other way counts as inactive or inconclusive. Potency is the fitted concentration of half-maximal effect.

SMILES	ELG1 repair inh	ELG1 genotoxic	Rab9 promoter act	NPC1 promoter act	FLuc modulator	SMN2 splice up
NC(=S)N/N=C\c1c[nH]c2ccccc12	/	/	/	/	/	-7.7%[9.22 µM]
COC(=O)c1ccc(N)nc1	0.4%	0.9%	2.7%	-3.9%	-0.2%	0.1%
O=C(Cn1ccc2ccccc2c1=O)NCCC(=O)Nc1cccnc1	-4.5%	-2.3%	?	-1.6%	-0.7%	10.2%
CC(C)c1ccc(C(=O)NCc2ccc(Cl)cc2)cc1	?	23.5%	?	14.2%	?	15.8µM*
Cc1c(C(=O)N(C)c2cccc(C(F)(F)F)c2)sc2nc3n(c(=O)c12)CCCCC3	/	/	/	/	13.5µM*	/
COc1ccc(OC)c(NC(=O)C2CCN(Cc3cnn(-c4ccccc4)c3-n3cccc3)CC2)c1	23.1µM*	-2.4%	-0.1%	-4.1%	5.7%	-4.5%
COC(=O)c1ccc(/C=C/c2ccc3cccc(OC(C)=O)c3n2)cc1	?	?	3.55µM*	3.98µM*	3.79µM*	15.8µM*
Cc1c(Cc2ccc3c(c2)OCO3)sc(NC(=O)c2ccc3ccccc3c2)c1C(N)=O	7.9%	13.0%	18.8%	17.4%	-5.8%	9.5%
COc1ccc(NC(=O)c2ccccc2Oc2ccccc2)cc1	-11.1%	4.6%	0.9%	2.8%	-10.1%	/
Clc1cccc(Nc2nc(-c3ccncc3)nc3ccccc23)c1	2.59µM*	2.4%	-3.3%	-2.6%	-0.6%	/
CCCOc1ccc(/C=N/NC(=O)c2ccc(Cn3cc([N+](=O)[O-])cn3)o2)cc1	?	?	?	23.4%	2.39µM*	-4.7%
Cc1cccc(NC(=O)c2cnn3ccccc23)c1C	?	14.9%	?	?	?	/
CC12CC3CC(C)(C1)CC(C(=O)NCc1ccco1)(C3)C2	-5.7%	-6.4%	-3.3%	?	4.7%	4.3%
C[C@@H]1CC=C[C@@H]2[C@H]1C(=O)N(Cc1ccccc1)[C@H]2c1cccc(Br)c1	21.7%	-1.8%	/	/	/	/
COc1ccc(/C=C2\Cc3ccccc3C2=O)cc1OC	?	16.4µM*	-1.6%	12.3%	3.38µM*	/
COC(=O)/C(=C/c1c[nH]c2ccccc12)NC(C)=O	7.7%	-0.5%	-1.8%	-2.8%	3.3%	1.2%
CCOc1ccc(Nc2sc(C(=O)c3ccc(F)cc3)c(N)c2S(=O)(=O)c2ccc(C)cc2)cc1	/	/	/	/	1.6%	/
O=c1oc(Nc2cccc(Cl)c2)nc2ccccc12	?	13µM*	0.794µM*	2.82µM*	-24.8%	11.2µM*
Nc1nc2cc3ccccc3cc2[nH]c1=O	6.5%	7.1%	10.4%	-3.8%	-9.8%	/
Cc1cc(C(=O)N/N=C/c2ccc3c(c2)OCO3)c(C)o1	?	?	3.16µM*	?	6.01µM*	/
COc1ccc(-c2nc(-c3ccccc3)c(NCc3ccccc3)o2)cc1	/	/	/	/	/	1.5%
CC(C)Oc1ccc(C(=O)Nc2nnc(SCC(=O)N3CCOCC3)s2)cc1	?	?	0.398µM*	?	0.0601µM*	1.41µM*
COc1cccc(/C=N/c2nc3ccccc3n2C)c1O	?	10.3%	-0.8%	-3.1%	?	/
COc1ccc(/C=N/NC(=O)c2ccc(CN3c4cccc5cccc(c45)S3(=O)=O)cc2)cc1	?	0.2%	0.3%	2.0%	-19.9%	-27.4%
CN(C)c1ccc(-c2ccc3c(=O)c4ccccc4n(C)c3c2)cn1	?	16.4µM*	2.24µM*	2.51µM*	4.78µM*	/
SMILES	ELG1 repair inh	ELG1 genotoxic	Rab9 promoter act	NPC1 promoter act	FLuc modulator	SMN2 splice up
O=C(O)COc1ccccc1/C=N/NC(=O)CSc1nnc(SCc2cccc3ccccc23)s1	0.7%	0.5%	-3.9%	1.9%	19µM*	/
O=C(c1ccco1)N1CCN(c2ncnc3c(-c4ccc(Cl)cc4)nsc23)CC1	?	?	8.8%	0.9%	6.01µM*	/
COC(=O)CNC(=O)c1cccc(-c2ccc(OC)cc2)c1	?	4.2%	14.8%	7.7%	19µM*	4.3%
CC(C)c1ccc(C(=O)NC2=NCCS2)cc1	?	1.64µM*	0.398µM*	0.562µM*	1.9µM*	2µM*
CN(C(=O)COC(=O)c1cc2ccccc2oc1=O)C1CCCCC1	?	4.0%	/	/	/	/
O=C(Nc1ccc(-c2nc3cccnc3s2)cc1)c1cccnc1Cl	?	0.82µM*	0.794µM*	0.316µM*	1.69µM*	/
CCc1ccc2oc(-c3cc(NC(=O)c4cccnc4)cc(C)c3O)nc2c1	/	/	/	/	0.849µM*	11.6%
Cc1ccc2nc(-c3ccc(Cl)c(NC(=O)c4cccc([N+](=O)[O-])c4C)c3)oc2c1	/	/	/	/	-19.8%	2.4%
COc1cc(C(=O)NC(=S)NNC(=O)c2ccc3c(c2)OCO3)cc(OC)c1OC	16.4µM*	-1.5%	-0.5%	-2.1%	3.6%	/
COc1ccc(-c2cn3cccnc3n2)cc1NC(=O)C(C)Oc1ccccc1 (centres undefined)	?	-3.9%	-7.7%	-1.0%	26.9µM*	/
COC(=O)c1cc(NC(=O)c2cccs2)ccc1N1CCOCC1	-17.5%	-6.2%	-2.1%	-5.0%	-5.4%	8.9%
CC(C)Cc1nnc(NC(=O)CC(=O)Nc2ccccc2C(=O)O)s1	?	7.8%	7.0%	11.6%	15.1µM*	-10.5%
COc1ccc(NC(=O)c2nnn(CC(=O)Nc3ccccc3OC)c2N)c(OC)c1	?	?	25.0%	2.5%	?	/
CCCNC(=O)c1oc2ccc3c(c2c1C)C(O)CC(C)(C)O3 (centres undefined)	?	8.9%	19.7%	7.4%	-8.3%	/
Cc1cc(C)n(CC(=O)NNC(=O)COc2ccc(Cl)cc2Cl)n1	20.4%	0.0%	-5.3%	-1.1%	-1.4%	/
COc1cc2[nH]c3c(N4CCC(C(N)=O)CC4)ncnc3c2cc1OC	-2.1%	-2.2%	5.4%	-2.7%	2.6%	-2.1%
N#Cc1ccccc1N=Cc1ccc(Br)cc1	?	3.2%	0.3%	-0.2%	1.51µM*	-1.6%
CN=c1scc(-c2ccccc2F)n1/N=C/c1ccc(O)c(O)c1O	?	8.5%	?	?	0.757µM*	0.631µM*
CCCOC(=O)c1cccc(Nc2nc(CCC)cc(=O)[nH]2)c1	/	/	/	/	-18.8%	-34.3%
COc1ccc(C(=O)Nc2ccc3nc(SCC(=O)N4CCOCC4)sc3c2)cc1	/	/	/	/	-6.8%	/
Cn1c(COc2ccccc2)nc2ccccc21	?	?	?	3.98µM*	15.1µM*	/
Cc1ccc(NC(=O)C2CCCN(S(=O)(=O)c3cccc4cccnc34)C2)c(C)c1 (centres undefined)	/	/	/	/	1.7%	-17.0%

Source: PubChem BioAssay (National Center for Advancing Translational Sciences (NCATS))
